Data taken from the supplement of paper PMC3334620.
In all, about 33,000 sequences were measured (“E-score (-0.5 to 0.5)”: median about -0.015, highest 2% from about 0.3 on). Only a selection was taken, and the highest values are over-represented in it overall.

target: T1, Abf1 (UniProt P14164); assay: PBM E-score (8-mer binding enrichment) (E-score (-0.5 to 0.5)); higher = stronger / more preferred TF binding; conditions: protein concentration: 200 nM; construct: GST-full length
T1 sequence: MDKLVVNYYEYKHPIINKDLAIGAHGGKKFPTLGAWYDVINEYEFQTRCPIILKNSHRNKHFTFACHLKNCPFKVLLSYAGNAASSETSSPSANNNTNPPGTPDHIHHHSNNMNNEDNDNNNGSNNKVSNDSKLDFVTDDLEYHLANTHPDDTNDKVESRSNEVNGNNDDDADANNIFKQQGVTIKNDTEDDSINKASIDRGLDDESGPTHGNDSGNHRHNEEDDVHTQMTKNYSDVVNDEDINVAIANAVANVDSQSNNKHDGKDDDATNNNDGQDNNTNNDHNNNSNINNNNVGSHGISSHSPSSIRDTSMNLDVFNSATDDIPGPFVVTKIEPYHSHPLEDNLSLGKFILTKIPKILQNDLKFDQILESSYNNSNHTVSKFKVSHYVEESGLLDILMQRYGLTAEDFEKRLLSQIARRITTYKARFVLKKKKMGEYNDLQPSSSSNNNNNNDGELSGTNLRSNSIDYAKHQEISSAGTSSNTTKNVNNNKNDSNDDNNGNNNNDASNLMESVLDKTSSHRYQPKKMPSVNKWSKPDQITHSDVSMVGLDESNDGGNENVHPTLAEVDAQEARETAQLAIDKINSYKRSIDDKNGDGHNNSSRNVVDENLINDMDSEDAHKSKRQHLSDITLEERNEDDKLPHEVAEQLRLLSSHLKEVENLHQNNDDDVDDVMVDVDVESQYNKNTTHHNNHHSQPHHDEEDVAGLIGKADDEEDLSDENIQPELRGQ
Method: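 Universal 'all 10-mer' protein binding microarrays (Agilent AMADID 015681) probed with GST-tagged S. cerevisiae TFs (full-length or DBD) made by in vitro transcription/translation (PURExpress), about 100-200 nM. Bound TF was detected with fluorescent anti-GST. Each ungapped 8-mer (which stands for itself and its reverse complement) is scored by the PBM enrichment score (E-score), a modified Wilcoxon-Mann-Whitney statistic from -0.5 to +0.5, computed with the Universal PBM Analysis Suite. Scale: above 0.35 generally sequence-specific binding.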

Sequence	PBM E-score
GCGGCACA	0.112
CTGTCACC	0.174
ATTTTACC	0.11
ATTTCGTC	0.229
CGTACGGA	0.355
GGTATATA	0.161
GCGGGAGC	-0.288
AACAGAGA	-0.09
TGGGACAA	0.0227
AACACTCC	-0.121
CCGTGATA	0.283
ATTATCAG	0.0821
GCATCTCC	-0.255
GGAAGGAC	0.0147
CCGTATCA	0.28
CTCGTGCA	0.124
AGGATATC	0.24
GGGTTATA	-0.105
CGAAGGCA	-0.148
CAGCTTCG	0.0552
GTCACTGA	0.253
ACAAAGTC	0.0656
GGATCACA	0.00896
CGATACCA	0.018
TACACGAA	0.337

Sequence	PBM E-score
ATTATGGG	0.00349
AGATCACT	0.437
TCGTATAA	0.4
AGCGATAT	0.352
ACGATACT	0.285
GGGAGGCA	-0.284
AGTATTTC	0.209
CGGTCAGC	-0.137
CTTCAGAA	-0.179
CCCGTACA	0.263
AAGATAGG	-0.151
CGAATGAC	0.312
AAACTCAA	0.0218
CACGAACC	0.185
GTGATACA	0.311
AAGCTCTC	-0.125
CCGTGTCA	0.268
ATCATTCG	0.332
GTGCCATA	-0.14
ATCGCATC	0.0782
CGATACAG	-0.0796
AATGCCAG	-0.155
GGAATACA	-0.0854
GCTATCCA	0.00713
GTCCTATA	-0.0768

Sequence	PBM E-score
CCGCCGTA	0.0615
GTAGATAC	0.0486
CGACATCA	0.315
ATCTCGCG	0.206
AGTCCACC	-0.0728
CAGTACAA	0.0284
ACTGATCT	0.0694
ACCACTGG	-0.103
TAGTTCAA	-0.0129
GATTACAC	0.0768
TCCGTGCA	0.312
ACGTGACA	0.355
GAGATAAC	0.138
CGATCACA	0.161
AACACGAA	0.205
ACCGCTCA	0.0985
AATGACAC	0.227
ATGATTGA	0.346
ACAGTGTC	-0.155
CGTAGAAC	0.118
ACATCATG	0.24
GGCGATCA	-0.0321
TTCGTCAA	0.151
ACCCCCGT	-0.0911
AAAGAAGG	-0.118

Sequence	PBM E-score
CTGACGAC	0.228
AGTGATCA	0.416
ACGATAGG	0.233
GGCTGCGA	-0.0617
GATCACGC	0.366
GAATGATC	0.32
CATCCTTC	0.0215
AACGGACG	0.065
CCACGAAC	0.338
CCGTACAC	0.3
GGGTGACA	0.257
GGATAATA	0.173
GCGCTGTA	-0.132
CACGACAA	0.25
CTAGTGAA	-0.202
GACATCAC	0.352
GCGTCACA	0.02
AGTTCGGG	0.0167
ATTGACGG	0.211
CGCCGTAG	0.209
GTTGATAA	0.199
AATCACCA	0.24
ATGTACGA	0.444
ATCATGAG	0.238
CGATGAGA	0.19

Sequence	PBM E-score
GAAAACTA	-0.0964
CGATGGCG	-0.0766
CACGACAC	0.296
AAAATGGC	0.0419
GCGTGACA	0.369
AGTATCGC	0.0404
GACGAACA	0.253
ATTGCACA	0.0349
GATGTCAC	0.395
ACACGAAA	0.288
CGAAGTGA	0.272
CGATTGGC	-0.0866
GAAGTGAC	0.411
ACAGAATC	-0.0766
CGTGCCAG	0.148
CGTACCAG	0.0671
CTAGGAAG	-0.18
ATTGATGC	0.0481
ATGAGCGC	0.0585
GATATATC	0.332
AGGTATAG	-0.1
CACGGACG	0.337
AGCATCAC	-0.0618
TCGTATCA	0.331
CATGTAAG	-0.112

Sequence	PBM E-score
ACAGCTAA	-0.159
CCAGCCAC	-0.0544
ATCATTAA	0.307
AGGATCAT	0.0179
ATGATAGG	0.116
AGGTTATC	0.0463
ACTTTCAA	0.159
AACTATAT	0.205
GGCCATCA	-0.255
GGTGACCA	0.0526
CGTCGTTA	0.257
AAGTCCCC	-0.149
CGTGACAG	0.319
ACCTTGGG	-0.0211
GAGCACTA	0.0823
CAAAGTGA	0.28
ATACGAAT	0.275
ACCGTATA	0.384
TCCGTAGA	0.143
ACGATCGC	0.265
AACGAAGA	0.188
ATACGACA	0.296
GATCGGGC	-0.195
GAGATCTA	-0.121
ACATTGAG	-0.169

Sequence	PBM E-score
CATTACGA	0.128
AATTCGGA	0.029
GTTGATCA	0.298
GAATGCCC	-0.0158
TATACATA	0.0494
CGCTCTAA	0.108
CCACGATC	0.335
TAATGAAA	0.12
GAGTGACA	0.432
ATGACACC	0.187
ATAATTAC	0.261
GGATGTCA	0.171
ACGTTGGA	0.142
CCGTGTAA	0.217
GGGTTACC	-0.0518
TACGGCAA	0.301
CATCATGA	0.298
ACGTACCA	0.0604
CATCGTCC	0.137
GTGTCGGA	0.0611
ATTTATCA	0.314
AGATCACA	0.138
